SMILES strings stand for the structures. Hit rate of the full screen: of about 65,000 compounds, about 2,100 (3.2%) showed an effect of 50% or more. The median lay at about -52%. The sample holds strong results, similar compounds and a random draw of the others, so the mix is not that of the screen.

This test relates to Plasmodium falciparum. As to the kind of experiment: Screen against P. falciparum Asexual Blood Stage (ABS), at 5uM. The class given is functional, Dd2. To be noted: tested at 5 uM.
In the case of `OCC1CCCCN1c1ccc(-c2nc(-c3ccccc3F)no2)cn1` (configuration not stated), the INHIBITION is 75.5%.
For the compound `Cc1cc(S(=O)(=O)N2C[C@H](C3CC3)[C@@H](N)C2)c(C)s1`, the INHIBITION came to 86.1%.
The figure for `Cc1ccc2[nH]c([C@H]3CCN(CC4CCCCC4)C3)nc2c1` is 74.7%; for `CCC(O)CN1CCN(C(=O)Cc2ccc(OC)cc2OC)CC1` (configuration not stated) it is -2.14%; for `c1cnc(NC[C@H]2OC[C@@H]3CCN(Cc4cccnc4)C[C@@H]32)nc1` it is -37.6%.
Next, `CCCC12CN3CC(C)(CN(C1)C3c1[nH]c(=O)[nH]c(=O)c1C)C2=O` (configuration not stated): -167%.
Next, `Cc1cccc(CN2CC[C@H]3OCC[C@@]3(C(=O)N3CCCO3)C2)n1`: -77.9%; `CS(=O)(=O)Cc1nc(CN2CC=C(c3ccccc3)CC2)cs1`: -50.8%; `O=C(N[C@@H]1CN(Cc2ccccn2)[C@@H]2COC[C@@H]21)C1CCC1`: -89.5%.
For the compound `Cc1ncsc1CN1C[C@@H]2CCCO[C@@H]2[C@H](Nc2ccccn2)C1`, the INHIBITION is reported as -27.2%.
The figure for `Clc1ccccc1CCN1CCN(c2ccc3nncn3n2)CC1` is 74.9%.
Next, `CCC1CN(CC(=O)NCCN2CCCCCC2)c2ccccc2S1` (configuration not stated): 73.8%.
Next, `Cc1[nH]c2ccccc2c1-c1ccnc(NCCN2CCOCC2)n1`: 82.5%; `CC(C)C1CN(c2cccc(C#N)n2)CCCN1Cc1ccc(F)cc1` (configuration not stated): 91.3%.
With `CN1CCOC(CN(C(=O)CN2CCCC2=O)c2nccs2)C1` (configuration not stated), the INHIBITION is recorded as -55.7%.
Consider `Clc1cc(N2CCN3CCCCC3C2)nc2[nH]ccc12` (configuration not stated), for which the INHIBITION came out at 42.6%.
The figure for `Cc1nc(CCN)cc(N2CCC(O)(c3ccc(Cl)cc3)CC2)n1` is 91.7%; for `N[C@H]1CN(CCOc2ccc(F)cc2)C[C@@H]1C1CC1` it is 76.5%.
Turning to `CCN1CCC(c2cncc(N(C)C)n2)CC1`, the INHIBITION is given as -163%.
Next, `CNS(=O)(=O)CC(=O)NC(C)Cc1cccc(Cl)c1` (configuration not stated): -15.4%; `Cc1cccc(S(=O)(=O)NCC(C)N2CCN(C)CC2)c1Cl` (configuration not stated): 81.5%; `CC(C)NC(=O)CN1CCSC2(CCCCC2)C1`: -66.6%.
Next, `CCN(C)c1nccc(N2CCN[C@H]3CS(=O)(=O)C[C@H]32)n1`: -58.4%; `COc1ccccc1C1SCC(=O)Nc2c1c(=O)[nH]n2C1CCOCC1` (configuration not stated): -116%; `Cc1sc2nc(CCN)nc(N3CC(N4CCCCC4)C3)c2c1C`: 81.6%.
The figure for `Cc1cccc(CC(=O)N2CCCC(N(C)CCCN(C)C)C2)c1` (configuration not stated) is -40.55%; for `O=C(C1CCCC1)N1C[C@H]2CNC[C@H]2C1` it is -5.05%; for `CCCN1CCN(Cc2nccn2CC)C(C)C1` (configuration not stated) it is -101%.
Regarding `CC(C)N(C)Cc1cnc2n1CCN(C(=O)NC1CCCC1)C2`, the INHIBITION was 83.4%.
The figure for `O=C1CCSCC(C(=O)N2CCC3(CC2)OCCO3)N1` (configuration not stated) is -78%.
Next, `CCCOc1ccc(C2SCC(=O)Nc3c2c(=O)[nH]n3C(C)C)cc1` (configuration not stated): -95%.
Next, `COc1cccc(CNCc2ccc(F)c(Cl)c2)c1O`: 80%; `Cn1cccc1C(CNC(=O)COc1ccc(Cl)cc1Cl)N1CCCC1` (configuration not stated): 74.3%; `CC(C)c1cc(C(=O)N2CCCC3(CCNC3)C2)no1` (configuration not stated): -75.8%.
For the compound `CCCC(=O)N1CCC2(CC1)OCCO2`, the INHIBITION was -40.8%.
Next, `CC1CCN(CC(=O)NC2CCN(C(C)c3ccccc3)CC2)CC1` (configuration not stated): 84.3%.
The figure for `CC(C)(C)NC(=O)CNc1ccc(C#N)c(C(F)(F)F)c1` is -31.3%; for `CC(Cc1c(F)cccc1F)NC(=O)CN(CC(N)=O)C(C)C` (configuration not stated) it is -23.8%; for `Cn1cc(N2C(=O)CC[C@@H]3[C@H]2CCN3Cc2ccncc2)cn1` it is -123%.
The figure for `NC(=O)N1CC2(CCNCC2)c2cc(Cl)ccc21` is -61%.
Take `Cc1ccc2c(n1)N(CC1CC1)CCN(S(=O)(=O)C1CC1)C2`: the INHIBITION was -28.5%.
The figure for `Cc1cc(Cl)ccc1S(=O)(=O)NCC(C)N1CCN(C)CC1` (configuration not stated) is 74.3%; for `CC(NCC1CCN(CCO)CC1)c1ccc(F)c(Cl)c1` (configuration not stated) it is 84.1%; for `Cc1nc(CO[C@@H]2CC[C@H]3[C@H]2OCCN3Cc2cccnc2)cs1` it is -22.1%.
Next, `COc1ccc(CN(Cc2ccccn2)Cc2cncn2C)cc1`: 70.1%; `c1ccc(-c2cc(CN3C[C@H]4CC[C@H]3C4)on2)cc1`: 5.39%; `c1ccc(CN2C[C@@H]3OCCN(c4ncccn4)[C@@H]3C2)nc1`: -56.2%.
With `FC(F)(F)c1cccc(C2(CNCc3cc[nH]c3)CCOCC2)c1`, the INHIBITION is on record as 75.1%.
Next, `CC(=O)NC[C@H]1C[C@@H]2CCN1C[C@@H]2c1cc(-c2cccs2)nn1C`: -50.5%.
Next, `CO[C@@H]1CN(Cc2scnc2C)[C@@H]2CCCO[C@@H]21`: -39.6%; `Cc1cccc(CN2CC3C[C@]3(NC(=O)c3cccc(F)c3)C2)n1` (some centres not stated): -65.9%.
The figure for `O=C(NC[C@]12COC[C@H]1CN(Cc1cccnc1)C2)C1CCC1` is -49.9%.

Values taken from ChEMBL document CHEMBL4513216, “Probing the Open Global Health Chemical Diversity Library for Multistage-Active Starting Points for Next-Generation Antimalarials” (ACS Infect Dis, 2020).
